Measured values reported in the supplement of paper PMC11741263, “Chemoproteomic Profiling of C. albicans for Characterization of Anti-fungal Kinase Inhibitors” (bioRxiv, 2025).

What was measured:
Test in all cases: MIB bead binding, log2 fold change vs DMSO (log2 ratio); higher = less competition (weaker engagement)
[1] = target: T1, ATG1 (UniProt Q5A649)
T1 sequence (whole entry): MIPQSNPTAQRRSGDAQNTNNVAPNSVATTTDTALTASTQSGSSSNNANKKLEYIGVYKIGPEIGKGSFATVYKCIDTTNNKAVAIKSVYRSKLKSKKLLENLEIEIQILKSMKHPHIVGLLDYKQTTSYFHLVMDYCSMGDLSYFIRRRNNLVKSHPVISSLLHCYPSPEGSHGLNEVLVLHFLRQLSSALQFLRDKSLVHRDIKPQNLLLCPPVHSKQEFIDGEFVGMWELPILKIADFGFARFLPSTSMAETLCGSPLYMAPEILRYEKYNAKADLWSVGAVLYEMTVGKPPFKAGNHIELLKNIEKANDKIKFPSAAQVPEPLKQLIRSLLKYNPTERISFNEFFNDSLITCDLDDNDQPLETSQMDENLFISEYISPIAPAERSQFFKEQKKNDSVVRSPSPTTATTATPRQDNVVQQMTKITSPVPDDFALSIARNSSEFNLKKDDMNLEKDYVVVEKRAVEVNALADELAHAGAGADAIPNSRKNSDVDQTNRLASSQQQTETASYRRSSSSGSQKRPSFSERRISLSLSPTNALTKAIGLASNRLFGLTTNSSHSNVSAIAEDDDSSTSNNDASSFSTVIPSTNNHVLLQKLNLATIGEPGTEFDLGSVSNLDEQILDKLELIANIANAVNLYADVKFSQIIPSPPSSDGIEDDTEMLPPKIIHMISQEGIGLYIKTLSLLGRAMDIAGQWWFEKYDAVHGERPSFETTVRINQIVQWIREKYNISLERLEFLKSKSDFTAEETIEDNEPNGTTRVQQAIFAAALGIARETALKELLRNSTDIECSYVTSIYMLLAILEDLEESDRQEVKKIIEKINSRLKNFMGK

[2] = target: T2, PKC1 (UniProt P43057)
T2 sequence (whole entry): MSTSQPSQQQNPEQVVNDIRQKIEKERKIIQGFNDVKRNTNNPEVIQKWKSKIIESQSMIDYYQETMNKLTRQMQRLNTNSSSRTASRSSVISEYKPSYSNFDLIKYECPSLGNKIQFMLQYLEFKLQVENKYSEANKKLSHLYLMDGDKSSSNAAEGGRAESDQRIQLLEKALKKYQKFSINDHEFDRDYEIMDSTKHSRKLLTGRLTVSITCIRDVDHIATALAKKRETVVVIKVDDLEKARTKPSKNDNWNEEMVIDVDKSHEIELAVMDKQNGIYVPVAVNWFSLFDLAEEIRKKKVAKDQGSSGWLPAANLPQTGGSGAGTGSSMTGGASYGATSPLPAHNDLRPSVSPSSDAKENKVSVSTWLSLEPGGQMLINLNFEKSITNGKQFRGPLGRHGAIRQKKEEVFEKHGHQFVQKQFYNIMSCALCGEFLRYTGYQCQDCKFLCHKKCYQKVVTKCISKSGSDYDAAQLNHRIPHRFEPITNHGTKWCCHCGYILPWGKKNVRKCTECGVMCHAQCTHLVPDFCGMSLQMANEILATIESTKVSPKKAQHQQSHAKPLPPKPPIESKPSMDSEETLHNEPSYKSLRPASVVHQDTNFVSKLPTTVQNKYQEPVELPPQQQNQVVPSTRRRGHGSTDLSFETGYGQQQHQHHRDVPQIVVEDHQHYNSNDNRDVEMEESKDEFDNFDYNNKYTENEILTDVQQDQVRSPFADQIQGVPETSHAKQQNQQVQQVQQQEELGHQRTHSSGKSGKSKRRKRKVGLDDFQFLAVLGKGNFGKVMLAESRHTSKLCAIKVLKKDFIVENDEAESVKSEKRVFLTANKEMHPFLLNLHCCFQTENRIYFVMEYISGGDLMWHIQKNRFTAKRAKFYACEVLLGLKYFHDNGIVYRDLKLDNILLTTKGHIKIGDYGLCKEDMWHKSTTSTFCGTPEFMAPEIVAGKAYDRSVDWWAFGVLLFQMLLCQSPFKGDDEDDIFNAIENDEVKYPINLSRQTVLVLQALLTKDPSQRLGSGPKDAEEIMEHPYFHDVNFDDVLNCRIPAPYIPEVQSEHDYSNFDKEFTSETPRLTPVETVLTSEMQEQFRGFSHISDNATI

[3] = target: T3, PKH2 (UniProt Q5A3P6)
T3 sequence (whole entry): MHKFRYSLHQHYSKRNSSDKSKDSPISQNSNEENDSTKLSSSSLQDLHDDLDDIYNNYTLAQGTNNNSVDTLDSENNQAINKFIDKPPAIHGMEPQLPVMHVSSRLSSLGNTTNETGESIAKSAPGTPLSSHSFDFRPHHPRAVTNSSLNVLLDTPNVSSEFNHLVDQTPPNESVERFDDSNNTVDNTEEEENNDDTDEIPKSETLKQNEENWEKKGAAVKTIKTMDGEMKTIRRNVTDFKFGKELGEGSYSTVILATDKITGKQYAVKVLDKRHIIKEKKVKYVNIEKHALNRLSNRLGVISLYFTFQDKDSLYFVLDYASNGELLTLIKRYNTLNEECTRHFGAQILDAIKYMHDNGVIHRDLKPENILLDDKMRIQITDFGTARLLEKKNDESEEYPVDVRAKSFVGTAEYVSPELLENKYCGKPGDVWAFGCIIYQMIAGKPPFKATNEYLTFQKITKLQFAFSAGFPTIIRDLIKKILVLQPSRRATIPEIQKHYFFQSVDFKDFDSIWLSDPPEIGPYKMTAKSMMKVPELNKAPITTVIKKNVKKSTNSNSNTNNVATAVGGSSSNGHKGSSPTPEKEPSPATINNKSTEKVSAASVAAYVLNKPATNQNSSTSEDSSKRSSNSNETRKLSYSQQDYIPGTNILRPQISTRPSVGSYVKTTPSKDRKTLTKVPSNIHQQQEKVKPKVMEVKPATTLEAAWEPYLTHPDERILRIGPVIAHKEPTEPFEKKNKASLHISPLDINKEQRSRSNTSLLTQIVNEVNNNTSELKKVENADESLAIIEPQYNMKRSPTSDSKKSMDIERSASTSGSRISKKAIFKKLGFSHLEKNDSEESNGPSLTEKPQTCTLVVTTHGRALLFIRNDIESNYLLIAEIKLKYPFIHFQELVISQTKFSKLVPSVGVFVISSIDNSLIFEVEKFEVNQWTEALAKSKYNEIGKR

Compound: Cc1[nH]nc2ccc(-c3cc(OC[C@@H](N)Cc4ccccc4)cnc3-c3ccoc3)cc12
- MIB bead binding (log2) ([1]; 0.1 µM): -0.123
- MIB bead binding (log2) ([1]; 1 µM): -0.147
- MIB bead binding (log2) ([1]; 10 µM): -0.524
- MIB bead binding (log2) ([2]; 0.1 µM): -0.235
- MIB bead binding (log2) ([2]; 1 µM): 0.00546
- MIB bead binding (log2) ([2]; 10 µM): -0.233
- MIB bead binding (log2) ([3]; 0.1 µM): -0.165
- MIB bead binding (log2) ([3]; 1 µM): -0.0865
- MIB bead binding (log2) ([3]; 10 µM): -0.756
